Screening results deposited in PubChem by National Center for Advancing Translational Sciences (NCATS).
Only some compounds are listed: those with a hit (about 7.3% of all), similar ones and a draw of the others.
SMN2 splice up: increases expression of the SMN2 splice variant; AID 1458; hit rate 2.8% among 210,000; HEK293 SMN2-luciferase splicing reporter, luminescence, 30-36 h; Potency, µM (series often up to 46.1 µM), for the others: top-dose activity change, positive = activation, hits mostly activators; note: % of control where 0% means no effect; nearly all actives have a fitted effect of over 55% in size
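HEK293 cells carry an SMN2 […]–luciferase reporter in which exon 7 inclusion puts luciferase in frame. Cells were plated 10-12 h before compound addition, then incubated 30-36 h at 37C. ONE-Glo luminescence was read; sodium butyrate at 4.5 mM final served as control.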
ELG1 genotox: inducers of genotoxicity in HEK293T ELG1-luciferase cells; HEK293T ELG1-luciferase reporter, luminescence, 16 h; Potency, µM (series often up to 46 µM), for inactives: top-dose activity change, positive = activation, actives largely listed as activators; hit rate 1.3% among 330,000; note: % of control where 0% means no effect; nearly all actives have a fitted effect of over 60% in size
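Luminescence read-out: rising ELG1-luciferase signal, reflecting elevated ELG1 protein under genetic stress, flags genotoxic compounds. Cells were treated for 16 hr at 37 °C before ONE-Glo detection.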
Luc counter: Kinase-Glo luciferase inhibition (counter-screen). Q27757. Potency, µM (doses to about 38.3 µM), without a hit: at the top dose activity change, negative = inhibition, hits mostly inhibitors. AID 1379. hit rate 0.28% among 200,000. Kinase-Glo luciferase, ATP luminescence, 8 min; note: % is set by controls: 0 for no effect and ±100 for the full control effect; nearly all actives have a fitted effect of over 60% in size
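Compound is pinned into ATP-containing buffer (10 uM ATP, imidazole pH 7.2, 7 mM MgCl2). Kinase-Glo luciferase reagent is then added. Light output is recorded following an 8-min room-temperature incubation.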
NPC1 prom act: activators of NPC1 promoter | Huh7 NPC1 promoter luciferase reporter, 24 h | Potency, µM (series often up to 9.22 µM), for inactives: top-dose activation, usual class: activators | hit rate 2.4% among 320,000; note: % of control where 0% means no effect; nearly all actives have a fitted effect of over 60% in size
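Huh7 reporter cells (NPC1 promoter driving luciferase) are dosed with compound for 24 h at 37 °C, 5% CO2; luciferase detection reagent is then added and luminescence measured after 10 min at ambient temperature.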
Rab9 promoter act: Rab9 promoter activation; Huh7 Rab9 promoter-luciferase reporter, luminescence, 24 h; Potency, µM (titrated, usually from 9.22 µM), inactives show at the top dose activation, negative = inhibition, most hits filed as activators; AID 485297; hit rate 2.8% among 320,000; note: % of control where 0% means no effect; nearly all actives have a fitted effect of over 60% in size
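Rab9 promoter-driven luciferase in stably transfected Huh7 cells; 1500 cells/well rested 2 h, exposed to compound in DMSO for 24 h at 37 °C, 5% CO2. Luminescence read 10 min after adding luciferase reagent at ambient temperature.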
FLuc modulator: counter-screen for miR-21 project: firefly luciferase inhibitors or activators | P08659 | purified FLuc, Km substrates, luminescence inhibition | Potency, µM (doses to about 57.5 µM), inactives show top-dose activity change, negative = inhibition, most hits filed as inhibitors | hit rate 6.9% among 360,000 | AID 588342;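 note: plate controls were vehicle for no effect and reference inhibitor for full effect; nearly all actives have a fitted effect of over 55% in size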
Target sequence (P08659 whole entry, looked up): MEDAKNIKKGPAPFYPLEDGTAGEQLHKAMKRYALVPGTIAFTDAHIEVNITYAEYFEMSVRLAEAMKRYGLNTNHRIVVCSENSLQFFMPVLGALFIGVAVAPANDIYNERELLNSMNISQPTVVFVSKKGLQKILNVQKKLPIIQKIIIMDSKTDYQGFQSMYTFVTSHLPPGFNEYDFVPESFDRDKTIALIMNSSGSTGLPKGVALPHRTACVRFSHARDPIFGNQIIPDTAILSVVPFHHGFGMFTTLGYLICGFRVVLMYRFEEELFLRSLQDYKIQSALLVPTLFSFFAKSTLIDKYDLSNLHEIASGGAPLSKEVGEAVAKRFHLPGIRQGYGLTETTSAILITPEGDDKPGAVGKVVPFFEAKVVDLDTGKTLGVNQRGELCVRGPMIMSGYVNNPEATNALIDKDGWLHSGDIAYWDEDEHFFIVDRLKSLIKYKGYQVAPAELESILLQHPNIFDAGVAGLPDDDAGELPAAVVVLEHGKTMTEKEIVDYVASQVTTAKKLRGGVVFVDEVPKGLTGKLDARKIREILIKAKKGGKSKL
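Purified P. pyralis luciferase (10nM final) with 10uM D-luciferin and 10uM ATP (Km levels) in 50mM Tris acetate pH 7.5, 10mM Mg acetate, 0.01% Tween-20, 0.05% BSA; qHTS 6-point titration, ~60 µM downward; luminescence read.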
Numbers without * were called inactive; u = inconclusive; x = no result shown; [ ] = dose if it differs, or a comment. Calls come from the whole dose curve; as a rule, active = well fitted curve in the direction sought with a large enough effect; inconclusive = small, poorly fitted or top-dose-only effect, or another doubt; inactive = no such curve, though single readings can be large; an effect the other way counts as inactive or inconclusive. Potency is the fitted concentration of half-maximal effect.

SMILES | SMN2 splice up | ELG1 genotox | Luc counter | NPC1 prom act | Rab9 promoter act | FLuc modulator
O=C(CSc1ncccc1-c1nc2ccccc2[nH]1)NC1CC1 | 17% | 3% | -9% | 0% | -11% | u
Cc1ccc(N2CCN(C(=O)Cn3ncc4c([nH]c5ccc(C)cc54)c3=O)CC2)c(C)c1 | x | x | x | x | x | -1%
COc1ccc2oc(=O)c(C(=O)N3CCN(c4ccc(C)cc4)CC3)cc2c1 | -5% | x | x | x | x | -1%
COc1ccc(-c2cc3cc(OC)c(OC)cc3c(C)n2)cc1 | x | 3% | x | u | u | 17µM*
O=C(c1cnsn1)N1CCC(CO)(Cc2cccc(F)c2)CC1 | x | u | 3% | u | 3.2µM* | 13µM*
Cc1cc2nc(-c3cccc(NC(=O)COc4ccc(Cl)c(C)c4)c3)oc2cc1C | x | x | x | x | x | 1.9µM*
CCOC(=O)C1(Cc2cccc(OC)c2)CCCN(C(=O)c2ccccc2C)C1 (stereo not given) | x | 11% | x | u | u | 27µM*
Cc1ccc(S(=O)(=O)c2cnc(SCC(=O)Nc3cccc(Cl)c3)nc2N)cc1C | 15% | x | x | x | x | -1%
O=C(CNc1cccc2ccccc12)N/N=C/c1ccc(C(=O)O)cc1 | -5% | 0% | -1% | 2% | 10% | -18%
O=CNc1ncn[nH]1 | -5%[9.22 µM] | x | -1%[7.66 µM] | x | x | x
COc1ccc(NC(=O)c2cn(CC(C)C)c(=O)c3cc(OC)c(OC)cc23)cc1Cl | 0% | x | x | x | x | -5%
N[C@H](C(=O)O)[C@@H]1[C@@H](C(=O)O)C1(F)F | -11% | x | 0% | x | x | x
N#C/C(=N/Nc1ccccc1F)C(=N)N1CCOCC1 | 5% | 5% | -2% | 23% | 23% | -20%
COc1cccc2cc(C(=O)c3ccccc3)oc12 | u | u | -24% | u | 3.5µM* | 9.5µM*
O=C(O)CN1C(=O)/C(=C\c2cccc(OC(=O)c3ccco3)c2)SC1=S | x | 0% | x | 4% | 0% | 24µM*
Cc1ccc2nc(SCn3nnc4ccccc4c3=O)[nH]c2c1 | 2.8µM* | u | -3% | 2.5µM* | 1.8µM* | 4.8µM*
Cc1ccc(N2CCN(S(=O)(=O)c3nnc(NC(=O)c4ccc(C(C)C)cc4)s3)CC2)cc1 | x | x | x | x | x | 5%
COc1ccc(Cn2ccc3nc(C)c(C(=O)N4CCN(c5ccccc5OC)CC4)cc3c2=O)cc1 | x | x | x | x | x | 0%
S=C(Nc1ccc(Nc2ccccc2)cc1)Nc1ccccn1 | -68% | u | -3% | -12% | -6% | u
O=C(COc1cccc(NC(=O)c2cccs2)c1)c1ccc(F)cc1 | -32% | -5% | 0% | 1% | 11% | 24µM*
COc1ccc(-c2cc(C(=O)NC3=NCCS3)c3ccccc3n2)cc1OC | 5% | -6% | -1% | 13% | u | 9.5µM*
O=C(O)CC(CC(=O)O)C(=O)O | -16%[9.22 µM] | x | -2%[7.66 µM] | x | x | x
COC(=O)COc1ccc2c(c1)O/C(=C\c1ccco1)C2=O | x | 0% | x | 1% | 13% | 3.4µM*
COC(c1ccccc1)c1nnc(CCC(=O)NC2CCCCC2)o1 (stereo not given) | x | -1% | 2% | -2% | -3% | -16%
CCc1ccc(C(=O)Nc2nc3ccccc3[nH]2)cc1 | x | u | x | 0.1µM* | u | 0.11µM*
SMILES | SMN2 splice up | ELG1 genotox | Luc counter | NPC1 prom act | Rab9 promoter act | FLuc modulator
COC(=O)/C(C#N)=C/c1c[nH]c2ccccc12 | 2% | u | -2% | 23% | 23% | u
CNCCCOc1ccc2c(c1)CCC2 | 11% | 5% | -2% | 16% | 24% | -1%
CCn1cc(C(=O)OCC(=O)c2cc(C)n(-c3ccccc3F)c2C)c(=O)c2ccc(C)nc21 | 12% | 1% | -2% | -1% | -6% | u
CCOc1ccc(C(=O)COC(=O)Cc2n[nH]c(=O)c3ccccc23)cc1 | x | 5% | x | -26% | -19% | -14%
CCc1cccc(NS(=O)(=O)c2cc(-c3cnc(C)o3)ccc2OC)c1 | x | x | x | x | x | -2%
Cc1oc(-c2ccccc2Cl)nc1CS(=O)CC(=O)N1CCN(c2cccc(C(F)(F)F)c2)CC1 (stereo not given) | x | x | x | x | x | -2%
Cc1cc(N(CCO)CCO)ccc1N=Nc1cc(F)ccc1F | u | u | -1% | u | u | 24µM*
COc1ccc(OCC(=O)Nc2cccc(NC(=O)COc3ccc(OC)cc3)n2)cc1 | -11% | u | -13% | 2.5µM* | u | 2.1µM*
COc1ccc2nc(NC(=O)Cc3ccc(OC)c(S(=O)(=O)N4CCOCC4)c3)sc2c1 | -23% | -1% | -7% | 11% | 7% | 24µM*
O=C(c1cc2cc([N+](=O)[O-])ccc2oc1=O)N1CCN(c2ncccn2)CC1 | -4% | 0% | -1% | 0% | -7% | 3%
COC(=O)c1ccc(COc2cc(C)ccc2C)o1 | x | u | x | 29% | 13% | 11µM*
COC(=O)c1c(NC(=O)Nc2ccc(Cl)cc2)sc(C)c1C | u | 9% | -3% | 11% | 1% | -1%
COc1cc(/C=N/NC(=O)c2cc(C34CC5CC(CC(C5)C3)C4)[nH]n2)ccc1O | 20% | u | -2% | 2% | 1% | 13µM*
COCCN1CCN(C(=O)c2cc(COc3cc(C)ccc3C)on2)CC1 | x | u | x | u | 2.2µM* | 13µM*
c1ccc(-c2nc(N3CCN(c4ccccc4)CC3)nc(-n3ccnc3)n2)cc1 | x | -10% | x | -8% | 0% | 2%
CCN1CCN(C(=O)Nc2ccc(Cc3ccc(NC(=O)N4CCN(CC)CC4)cc3)cc2)CC1 | 7% | -5% | -5% | 1% | 11% | 13µM*
O=C1/C(=C/c2cccnc2)CCC/C1=C\c1cccnc1 | -100% | -13% | 15% | -6% | -44% | -22%
Nn1c(CSc2ccccn2)nc2ccccc2c1=O | 11µM* | u | -5% | 4µM* | u | 19µM*
Cc1ccc(NC(=O)Cn2c(=O)ccc3cc(S(=O)(=O)N4CCCC4)ccc32)cc1N(C)C | x | x | x | x | x | -1%
COc1ccc(NC(=O)C2CCN(c3cc(C)nc4c(-c5ccc(Cl)cc5)c(C)nn34)CC2)cc1 | -1% | x | x | x | x | -8%
Cc1ccc(-n2ncc3c(N(C)C)ncnc32)cc1Cl | x | x | x | x | x | 0.76µM*
O=C(Nc1nc2ccccc2[nH]1)c1cc2ccccc2o1 | 4.5µM* | 2.3µM* | -13% | 2.2µM* | 1.1µM* | 1.3µM*
COc1cc(OC)cc(C(=O)Nc2cc3c(cc2N2CCCC2)n(C)c(=O)c(=O)n3C)c1 | x | x | x | x | x | 3%
Cc1ccc(C(=O)Cn2nnc(-c3cccs3)n2)cc1 | x | 2% | x | u | 3.2µM* | 5.4µM*
CCCCOC(=O)c1ccc(N)cc1 | 28% | u | -3% | 21% | 15% | u
COc1ccccc1OCCNC(=O)c1ccc2c(c1)OCCO2 | x | u | x | 3.2µM* | 2.2µM* | u
COc1ccc(-c2cc(=O)c3c(O)cc(O)cc3o2)cc1 | u | u | -3% | u | 3.2µM* | 1.9µM*
COc1ccc2c(c1)CC/C2=N\NC(=O)c1ccccc1 | 16µM* | u | -6% | u | u | 12µM*
